Rows were chosen to be rich in hits. Some 4.8% of all compounds tested hit in one or more screens of this group.
TGFb inhibitor – TGF-b pathway inhibition; HepG2 CAGA-GFP TGF-b/SMAD3 reporter, GFP fluorescence, 18 h; TGF-beta stimulated, 500 pg/mL final; Potency, µM (top dose mostly 46.1 µM), inactives show at the top dose activity, negative = inhibition, usual class: inhibitors; 410,000 tested, 1.2% active; AID 588855; note: potency is the fitted concentration of half-maximal effect; % is set by controls: 0 for no effect and ±100 for the full control effect; nearly all actives have a fitted effect of over 65% in size
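HEPG2 CAGA-GFP cells (1000/well, DMEM with 1% FBS) were pre-incubated 2 h at 37 degrees C, given compound by pin tool, then stimulated with TGF-beta at 500 pg/mL final for 18 h before per-cell GFP fluorescence imaging.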
HepG2 tox-1 – counter-screen for TGF-b inhibitors: cytotoxicity in HepG2 cells; AID 588856; HepG2 CAGA-GFP viability, ATP luminescence, 18 h; Potency, µM (titrated, usually from 46.1 µM), inactives show at the highest dose activity change, negative = cytotoxicity, hits mostly cytotoxic; 410,000 tested, 0.76% active; note: potency is the fitted concentration of half-maximal effect
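CellTiter-Glo luminescence gave cytotoxicity after 18 hours at 37 degrees C. The cells were HepG2 CAGA-GFP in 1% FBS DMEM, stimulated with 500 pg/mL TGF-beta after compound addition. %Activity was normalised to no-cell wells (complete cell-killing) and DMSO (no toxicity), and curves were fitted and classified.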
D3 ag – D3 dopamine receptor (human) agonism. max activation, %. 410,000 tested, 0.58% active. P35462. D3R DiscoveRx beta-arrestin cells, luminescence, 90 min; in the data active = max activation above about 30%; note: 0% is about no effect
Target sequence (P35462 whole entry, looked up): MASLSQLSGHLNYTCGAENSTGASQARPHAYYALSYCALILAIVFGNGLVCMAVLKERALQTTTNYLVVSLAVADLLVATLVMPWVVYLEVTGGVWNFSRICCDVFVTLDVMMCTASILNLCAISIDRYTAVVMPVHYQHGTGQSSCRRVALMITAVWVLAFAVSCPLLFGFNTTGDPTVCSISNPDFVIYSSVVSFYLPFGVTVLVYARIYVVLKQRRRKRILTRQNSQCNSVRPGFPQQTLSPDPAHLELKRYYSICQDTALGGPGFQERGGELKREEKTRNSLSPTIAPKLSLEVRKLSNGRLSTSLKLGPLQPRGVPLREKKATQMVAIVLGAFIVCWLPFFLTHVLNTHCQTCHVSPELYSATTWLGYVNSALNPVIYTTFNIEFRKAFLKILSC
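Agonist-mode cell screen: cells plated at 1500/well and incubated overnight at 37 °C, then exposed to library compounds for 90 min at 37 °C. Detection reagent was added for 30–60 min at room temperature, and luminescence was read.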
S2 tox – cell viability loss in ATXN counter-screen | S2 cells (HEK-293 line with an ATXN2-luciferase reporter) viability, CellTiter-Fluor protease fluorescence, 24 h | Potency, µM (doses to about 56.7 µM), actives largely listed as cytotoxic | 400,000 tested, 0.49% active | AID 651635; note: potency is the fitted concentration of half-maximal effect; nearly all actives have a fitted effect of over 40% in size
DRD3 antagonist – D3 dopamine receptor (human) antagonism; P35462; D3R cells, DiscoveRx beta-arrestin luminescence, antagonist mode; hits give low values; max response, negative = inhibition, %; 360,000 tested, 2.5% active; AID 652054; in the data active = max response below about -50%; inconclusive = no clear call, values can overlap the other calls; note: % is set by controls: 0 for no effect and ±100 for the full control effect
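Cells plated overnight at 1500 cells/well, then exposed to library compounds with dopamine controls for 90 minutes at 37 degrees C. DiscoveRx reagent added for 30–60 minutes at room temperature; luminescence read, quantitative HTS format.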
ATXN2 expr inh – inhibitors of ATXN2 expression; HEK-293 ATXN2-luciferase reporter, luminescence, 24 h; AID 1745845; Potency, µM (series often up to 57 µM), inactives show at the highest dose activity change, negative = inhibition, actives largely listed as inhibitors; 360,000 tested, 0.72% active; note: potency is the fitted concentration of half-maximal effect; % is set by controls: 0 for no effect and ±100 for the full control effect; nearly all actives have a fitted effect of over 55% in size
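ATXN2-luciferase reporter cells (luciferase flanked by upstream and downstream ATXN2 gene portions) were treated 24 h at 37 °C with compounds at up to 57 uM. SteadyGlo luminescence gave expression; GF-AFC fluorescence gave viability.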
TGFb confirm – TGF-b pathway inhibition, cherry-pick retest. shares compounds with TGFb inhibitor. HepG2 CAGA-GFP TGF-b reporter, GFP fluorescence, 18 h; cells stimulated with TGF-beta, 500 pg/mL. Potency, µM (top dose mostly 46.1 µM), without a hit: at the top dose activity, negative = inhibition, usual class: inhibitors. 1,600 tested, 63% active. AID 720534; note: potency is the fitted concentration of half-maximal effect; % is set by controls: 0 for no effect and ±100 for the full control effect; nearly all actives have a fitted effect of over 65% in size
HepG2 tox-2 – toxic to HepG2 cells in TGF-b counterscreen. shares compounds with TGFb inhibitor. HepG2 CAGA-GFP viability, ATP luminescence, 18 h; cells stimulated with TGF-beta, 500 pg/mL. Potency, µM (series often up to 46.1 µM), inactives show at the top dose activity, negative = cytotoxicity, hits mostly inhibitors. 1,600 tested, 27% active; note: potency is the fitted concentration of half-maximal effect; % is set by controls: 0 for no effect and ±100 for the full control effect; nearly all actives have a fitted effect of over 70% in size
TGFb CCL64 inh – blocks TGF-b signaling in CCL64 reporter cells. CCL64 CAGA-GFP reporter, TGF-b stimulated, GFP fluorescence, 18 h. Potency, µM (top dose mostly 46.1 µM), for inactives: at the top dose activity, negative = inhibition, hits mostly inhibitors. shares compounds with TGFb inhibitor. 1,600 tested, 41% active; note: potency is the fitted concentration of half-maximal effect; nearly all actives have a fitted effect of over 65% in size
TGFb COP inh – validation of TGF-b inhibitors in HepG2 COP promoter reporter | shares compounds with TGFb inhibitor | HepG2 COP-GFP TGF-b reporter, GFP fluorescence, 18 h; cells stimulated by added recombinant TGF-beta | Potency, µM (highest dose often 46.1 µM), for the others: at the highest dose activity, negative = inhibition, hits mostly inhibitors | 1,600 tested, 3% active | AID 720537; note: potency is the fitted concentration of half-maximal effect; nearly all actives have a fitted effect of over 70% in size
Active calls of the source: *; i = inactive; u = inconclusive; x = no result shown; [ ] = another dose, or the depositor's remark. Unless noted, calls come from the whole dose curve; as a rule, active = well fitted curve in the direction sought with a large enough effect; inconclusive = small, poorly fitted or top-dose-only effect, or another doubt; inactive = no such curve, though single readings can be large; an effect the other way counts as inactive or inconclusive.

SMILES	TGFb inhibitor	HepG2 tox-1	D3 ag	S2 tox	DRD3 antagonist	ATXN2 expr inh	TGFb confirm	HepG2 tox-2	TGFb CCL64 inh	TGFb COP inh
CC(=O)N1CCCc2cc(S(=O)(=O)NCc3ccc(OC(C)C)cc3)ccc21	-19%	-22%	-2	i	x	-2%	x	x	x	x
CN(c1ccc(F)cc1)S(=O)(=O)c1ccc(Cl)c(C(=O)Nc2ccc3c(c2)CCC3)c1	11µM*	1%	-10	i	u	-10%	u	-12%	-20%	-7%
CN(C(=O)c1ccc(NC(=O)Cc2cccc(NC(=O)C3CCN(C(=O)CCc4ccccc4)CC3)c2)cc1)C1CCCC1	13µM*	-10%	-18	i	u	-16%	u	-2%	13%	7%
OC[C@H]1O[C@@H](n2cnc3c2NC=NC[C@@H]3O)C[C@H]1O	x	x	x	x	x	-8%	x	x	x	x
Cc1cc(C)nc(Sc2ccc([N+](=O)[O-])cc2[N+](=O)[O-])n1	u	-22%	-3	i	-22	u	x	x	x	x
CCOc1c(Cl)cc(/C=N/NC(N)=S)cc1OC	14µM*	6%	3	i	3	x	u	6%	u	-28%
CCOc1ccc(-c2cc(CCCC(=O)NCCc3ccc(SC)cc3)no2)cc1	-8%	0%	6	u	x	u	x	x	x	x
COc1ccc(C(=O)NCC(c2ccc(N(C)C)cc2)N2CCc3ccccc32)cc1 (configuration not stated)	4%	-31%	5	x	x	x	x	x	x	x
O=S(=O)(NCC(Nc1ccccc1)c1ccccc1)c1ccc(Cl)cc1 (configuration not stated)	10µM*	-82%	-4	u	-8	u	u	-5%	-1%	6%
Clc1ccc2c(SCC3CO3)c3ccccc3nc2c1 (configuration not stated)	7.9µM*	-49%	-30	x	-91*	u	16µM*	18µM*	21µM*	16µM*
CCc1ccc2occ(CC(=O)Nc3c(C(=O)Nc4ccc(Cl)cc4)oc4ccccc34)c2c1	18%	-26%	0	u	x	5%	x	x	x	x
CCOc1ccc2oc(=O)cc(CN3CCN(C(=O)c4ccc(Cl)cc4)CC3)c2c1	u	-25%	3	x	x	x	x	x	x	x
OC[C@@H]1CN(Cc2ccc(F)cc2)C[C@H](n2cnc3c(Nc4ccccc4)ncnc32)O1	1%	-30%	4	i	82	2%	x	x	x	x
COC(=O)c1c(NC(NC(=O)C(C)(C)C)C(Cl)(Cl)Cl)sc2c1CCC2 (configuration not stated)	13µM*	-2%	-5	i	-13	-6%	9.2µM*	u	u	53%
